Of roughly 8,800 targets only a part is listed; those with a hit were picked by preference. About 0.5% of all pairs of compound and target were hits. Values without a mark were called inactive.
Experiments:
Test in all cases: log2 fold change, soluble protein after heating vs DMSO (PISA); higher = thermal stabilisation; K562 lysate, 10 uM; active = over 0.2 and 3.5 SD of the protein, either way, in both replicates (recomputed)
alvocidib = compound: CN1CC[C@H](c2c(O)cc(O)c3c(=O)cc(-c4ccccc4Cl)oc23)[C@H](O)C1 [alvocidib]
Outline: (§1)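 The values are log-two fold changes in thermal stability compared with solvent controls and come from duplicates. They were obtained by TMTpro 16plex LC-MS/MS, with channel sums equalised, on the supernatant after 21,000xg for 90 min. That supernatant came from crude K562 extract at 1 mg/mL protein treated with 10 μM compound for 30 min, heated for 3 min across 48°C-58°C, pooled and brought to 0.5% NP-40 at 4°C.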

Tubastatin A = compound: CN1CCc2c(c3ccccc3n2Cc2ccc(C(=O)NO)cc2)C1 [Tubastatin A]
Outline: as §1

[1] = compound: CNC(=O)C1=CC=CC=C1NC2=NC(=NC=C2Cl)NC3=C(C=C(C=C3)N4CCOCC4)OC
Outline: as §1

defactinib = compound: CNC(=O)c1ccc(Nc2ncc(C(F)(F)F)c(NCc3nccnc3N(C)S(C)(=O)=O)n2)cc1 [defactinib]
Outline: as §1

[2] = compound: CNc1nc(-c2ccc3c(N)n[nH]c3c2)cc(N2C[C@@H](C(=O)NC3CCCCC3)CC[C@H]2C)n1
Outline: as §1

encorafenib = compound: COC(=O)N[C@@H](C)CNc1nccc(-c2cn(C(C)C)nc2-c2cc(Cl)cc(NS(C)(=O)=O)c2F)n1 [encorafenib]
Outline: as §1

[3] = compound: COC(=O)[C@H](CCSC)NC(=O)C1=C(C=C(C=C1)NC[C@H](CS)N)C2=CC=CC=C2
Outline: as §1

alisertib = compound: COc1cc(Nc2ncc3c(n2)-c2ccc(Cl)cc2C(c2c(F)cccc2OC)=NC3)ccc1C(=O)O [alisertib]
Outline: as §1

[4] = compound: COc1cc2nc(-c3cc(F)ccc3O)nc(N[C@@H]3CNC[C@H]3C(C)(C)O)c2cc1OC
Outline: as §1

gefitinib = compound: COc1cc2ncnc(Nc3ccc(F)c(Cl)c3)c2cc1OCCCN1CCOCC1 [gefitinib]
Outline: as §1

lapatinib = compound: CS(=O)(=O)CCNCc1ccc(-c2ccc3ncnc(Nc4ccc(OCc5cccc(F)c5)c(Cl)c4)c3c2)o1 [lapatinib]
Outline: as §1

pictilisib = compound: CS(=O)(=O)N1CCN(Cc2cc3nc(-c4cccc5[nH]ncc45)nc(N4CCOCC4)c3s2)CC1 [pictilisib]
Outline: as §1

crizotinib = compound: C[C@@H](Oc1cc(-c2cnn(C3CCNCC3)c2)cnc1N)c1c(Cl)ccc(F)c1Cl [crizotinib]
Outline: as §1

[5] = compound: C[C@H](C1=CC=C(C=C1)C(=O)NC2=C3C=CNC3=NC=C2)N
Outline: as §1

duvelisib = compound: C[C@H](Nc1ncnc2nc[nH]c12)c1cc2cccc(Cl)c2c(=O)n1-c1ccccc1 [duvelisib]
Outline: as §1

gandotinib = compound: Cc1cc(Nc2cc(CN3CCOCC3)c3nc(C)c(Cc4ccc(Cl)cc4F)n3n2)n[nH]1 [gandotinib]
Outline: as §1

tozasertib = compound: Cc1cc(Nc2cc(N3CCN(C)CC3)nc(Sc3ccc(NC(=O)C4CC4)cc3)n2)n[nH]1 [tozasertib]
Outline: as §1

doramapimod = compound: Cc1ccc(-n2nc(C(C)(C)C)cc2NC(=O)Nc2ccc(OCCN3CCOCC3)c3ccccc23)cc1 [doramapimod]
Outline: as §1

bafetinib = compound: Cc1ccc(NC(=O)c2ccc(CN3CC[C@H](N(C)C)C3)c(C(F)(F)F)c2)cc1Nc1nccc(-c2cncnc2)n1 [bafetinib]
Outline: as §1

[6] = compound: Cc1cccc(CC(=O)N2CCc3c2ccc(-c2cn(C)c4ncnc(N)c24)c3F)n1
Outline: as §1

Sequence of UniProt Q96RR4 (Q96RR4 whole entry, looked up): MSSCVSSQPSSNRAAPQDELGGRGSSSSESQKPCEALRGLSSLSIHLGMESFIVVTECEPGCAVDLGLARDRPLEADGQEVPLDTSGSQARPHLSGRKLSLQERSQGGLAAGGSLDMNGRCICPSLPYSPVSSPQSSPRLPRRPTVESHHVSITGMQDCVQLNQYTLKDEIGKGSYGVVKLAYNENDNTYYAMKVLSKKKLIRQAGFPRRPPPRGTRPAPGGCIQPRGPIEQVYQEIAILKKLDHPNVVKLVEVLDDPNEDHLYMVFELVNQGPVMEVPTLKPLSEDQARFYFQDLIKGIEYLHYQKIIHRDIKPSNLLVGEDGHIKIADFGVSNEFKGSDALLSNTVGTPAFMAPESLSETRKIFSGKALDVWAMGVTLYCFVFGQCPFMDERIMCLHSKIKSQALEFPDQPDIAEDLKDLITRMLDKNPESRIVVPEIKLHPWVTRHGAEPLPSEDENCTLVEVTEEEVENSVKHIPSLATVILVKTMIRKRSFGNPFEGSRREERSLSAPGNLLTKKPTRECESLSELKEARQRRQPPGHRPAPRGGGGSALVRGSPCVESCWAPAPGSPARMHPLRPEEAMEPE
Sequence of UniProt P14635 (P14635 whole entry, looked up): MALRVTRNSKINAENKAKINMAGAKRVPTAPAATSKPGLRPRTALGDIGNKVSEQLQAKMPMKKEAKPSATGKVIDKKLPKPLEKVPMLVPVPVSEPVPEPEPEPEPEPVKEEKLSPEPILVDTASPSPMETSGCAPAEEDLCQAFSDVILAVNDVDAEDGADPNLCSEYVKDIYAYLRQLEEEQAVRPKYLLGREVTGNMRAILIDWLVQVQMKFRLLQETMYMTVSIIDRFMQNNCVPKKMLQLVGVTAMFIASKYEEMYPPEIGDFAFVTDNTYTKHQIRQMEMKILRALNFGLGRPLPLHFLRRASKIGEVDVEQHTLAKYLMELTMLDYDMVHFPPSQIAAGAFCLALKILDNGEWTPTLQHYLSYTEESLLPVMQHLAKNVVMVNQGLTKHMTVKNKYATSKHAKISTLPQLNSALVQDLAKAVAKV
Sequence of UniProt O95674 (O95674 whole entry, looked up): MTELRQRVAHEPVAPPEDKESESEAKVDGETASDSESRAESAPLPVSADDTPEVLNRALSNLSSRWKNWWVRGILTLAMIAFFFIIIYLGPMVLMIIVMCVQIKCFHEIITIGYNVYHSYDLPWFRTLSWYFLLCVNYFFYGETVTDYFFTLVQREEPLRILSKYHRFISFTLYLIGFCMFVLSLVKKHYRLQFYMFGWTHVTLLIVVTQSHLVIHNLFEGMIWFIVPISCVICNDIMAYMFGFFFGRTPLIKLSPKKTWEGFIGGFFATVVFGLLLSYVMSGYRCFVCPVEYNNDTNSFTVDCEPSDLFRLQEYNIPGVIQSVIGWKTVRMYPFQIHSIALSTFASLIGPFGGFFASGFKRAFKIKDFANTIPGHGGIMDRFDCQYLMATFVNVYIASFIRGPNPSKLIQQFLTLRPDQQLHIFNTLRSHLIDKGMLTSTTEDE
Sequence of UniProt P30281 (P30281 whole entry, looked up): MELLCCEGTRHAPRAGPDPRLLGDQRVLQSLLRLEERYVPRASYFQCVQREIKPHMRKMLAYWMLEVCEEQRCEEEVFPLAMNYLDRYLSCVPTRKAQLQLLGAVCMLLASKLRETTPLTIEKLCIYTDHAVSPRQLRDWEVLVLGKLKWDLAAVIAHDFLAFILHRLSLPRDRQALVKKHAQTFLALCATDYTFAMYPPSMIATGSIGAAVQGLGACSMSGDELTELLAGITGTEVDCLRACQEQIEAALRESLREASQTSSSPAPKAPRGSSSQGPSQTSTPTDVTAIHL
Sequence of UniProt Q8WUX2 (Q8WUX2 whole entry, looked up): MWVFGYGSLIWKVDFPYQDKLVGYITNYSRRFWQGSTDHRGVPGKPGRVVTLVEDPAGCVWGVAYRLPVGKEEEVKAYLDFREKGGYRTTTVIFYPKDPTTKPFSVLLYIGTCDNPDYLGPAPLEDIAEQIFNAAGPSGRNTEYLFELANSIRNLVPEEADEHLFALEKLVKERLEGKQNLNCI
Sequence of UniProt P25440 (P25440 whole entry, looked up): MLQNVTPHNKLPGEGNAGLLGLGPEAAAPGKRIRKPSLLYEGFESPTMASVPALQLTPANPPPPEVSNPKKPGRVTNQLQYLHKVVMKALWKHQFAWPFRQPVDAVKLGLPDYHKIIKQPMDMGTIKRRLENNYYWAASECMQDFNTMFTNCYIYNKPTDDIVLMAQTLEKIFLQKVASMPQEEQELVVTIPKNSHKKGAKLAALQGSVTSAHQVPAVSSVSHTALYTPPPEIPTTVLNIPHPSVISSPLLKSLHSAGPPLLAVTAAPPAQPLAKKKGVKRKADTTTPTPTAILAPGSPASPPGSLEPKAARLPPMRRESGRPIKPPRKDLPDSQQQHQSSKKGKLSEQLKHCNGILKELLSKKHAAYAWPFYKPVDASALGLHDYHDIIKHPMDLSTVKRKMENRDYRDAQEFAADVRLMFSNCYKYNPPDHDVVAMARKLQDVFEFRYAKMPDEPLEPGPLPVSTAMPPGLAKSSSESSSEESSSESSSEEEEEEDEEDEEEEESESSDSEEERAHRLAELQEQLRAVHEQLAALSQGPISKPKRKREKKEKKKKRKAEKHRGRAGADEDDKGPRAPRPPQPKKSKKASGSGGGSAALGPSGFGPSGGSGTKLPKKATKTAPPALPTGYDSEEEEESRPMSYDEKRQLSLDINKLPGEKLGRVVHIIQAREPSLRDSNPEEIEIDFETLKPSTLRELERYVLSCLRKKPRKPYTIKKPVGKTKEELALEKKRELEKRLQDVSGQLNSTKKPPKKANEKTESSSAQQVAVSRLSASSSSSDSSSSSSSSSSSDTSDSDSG
Sequence of UniProt P49069 (P49069 whole entry, looked up): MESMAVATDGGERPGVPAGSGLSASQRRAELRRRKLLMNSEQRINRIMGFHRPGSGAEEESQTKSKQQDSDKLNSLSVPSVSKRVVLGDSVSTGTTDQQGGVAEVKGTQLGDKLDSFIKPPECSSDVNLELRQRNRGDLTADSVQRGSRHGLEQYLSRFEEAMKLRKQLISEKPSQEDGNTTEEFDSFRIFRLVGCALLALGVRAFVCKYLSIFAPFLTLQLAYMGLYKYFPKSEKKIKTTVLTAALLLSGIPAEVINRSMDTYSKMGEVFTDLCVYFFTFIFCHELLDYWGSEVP
Sequence of UniProt P49918 (P49918 whole entry, looked up): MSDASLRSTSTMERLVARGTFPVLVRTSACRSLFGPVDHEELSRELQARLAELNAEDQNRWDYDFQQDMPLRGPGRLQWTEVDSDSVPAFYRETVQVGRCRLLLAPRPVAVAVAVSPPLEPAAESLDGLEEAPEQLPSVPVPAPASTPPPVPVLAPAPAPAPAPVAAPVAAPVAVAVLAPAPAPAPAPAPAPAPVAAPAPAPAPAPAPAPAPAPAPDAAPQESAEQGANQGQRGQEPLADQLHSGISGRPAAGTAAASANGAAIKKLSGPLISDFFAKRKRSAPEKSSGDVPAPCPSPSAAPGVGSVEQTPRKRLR
Sequence of UniProt O75794 (O75794 whole entry, looked up): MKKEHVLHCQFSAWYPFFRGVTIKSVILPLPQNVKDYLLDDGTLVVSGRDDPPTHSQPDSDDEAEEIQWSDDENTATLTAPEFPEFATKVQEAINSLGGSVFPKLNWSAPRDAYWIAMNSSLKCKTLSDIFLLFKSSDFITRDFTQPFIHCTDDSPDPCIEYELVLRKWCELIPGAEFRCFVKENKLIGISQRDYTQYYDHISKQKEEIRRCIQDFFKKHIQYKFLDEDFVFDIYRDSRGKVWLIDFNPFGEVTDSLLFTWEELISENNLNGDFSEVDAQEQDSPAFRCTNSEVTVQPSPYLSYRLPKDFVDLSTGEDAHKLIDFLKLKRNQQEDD
Sequence of UniProt Q86WJ1 (Q86WJ1 whole entry, looked up): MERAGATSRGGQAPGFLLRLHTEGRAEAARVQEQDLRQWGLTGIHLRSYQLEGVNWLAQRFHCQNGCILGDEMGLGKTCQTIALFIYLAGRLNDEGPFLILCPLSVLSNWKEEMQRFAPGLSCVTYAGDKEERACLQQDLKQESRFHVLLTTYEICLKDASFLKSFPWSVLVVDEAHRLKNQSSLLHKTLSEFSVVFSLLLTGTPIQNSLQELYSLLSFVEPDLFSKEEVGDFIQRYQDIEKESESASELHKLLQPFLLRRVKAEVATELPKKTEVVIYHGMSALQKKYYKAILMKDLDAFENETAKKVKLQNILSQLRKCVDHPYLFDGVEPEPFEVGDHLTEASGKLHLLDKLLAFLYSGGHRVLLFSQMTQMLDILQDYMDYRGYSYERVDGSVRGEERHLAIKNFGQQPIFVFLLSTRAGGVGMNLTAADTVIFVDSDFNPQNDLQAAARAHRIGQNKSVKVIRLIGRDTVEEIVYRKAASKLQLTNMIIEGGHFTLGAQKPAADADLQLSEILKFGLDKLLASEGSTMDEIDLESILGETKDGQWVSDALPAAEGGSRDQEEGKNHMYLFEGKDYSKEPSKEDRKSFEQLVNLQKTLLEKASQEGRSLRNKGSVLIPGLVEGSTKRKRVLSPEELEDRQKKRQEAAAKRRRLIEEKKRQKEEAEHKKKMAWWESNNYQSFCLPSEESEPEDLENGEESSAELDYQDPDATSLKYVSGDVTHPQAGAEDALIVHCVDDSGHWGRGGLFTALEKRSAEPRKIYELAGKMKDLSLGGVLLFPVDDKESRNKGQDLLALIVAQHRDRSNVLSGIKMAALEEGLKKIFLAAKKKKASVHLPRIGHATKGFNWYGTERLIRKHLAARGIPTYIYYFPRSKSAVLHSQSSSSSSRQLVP
Sequence of UniProt Q9HB09 (Q9HB09 whole entry, looked up): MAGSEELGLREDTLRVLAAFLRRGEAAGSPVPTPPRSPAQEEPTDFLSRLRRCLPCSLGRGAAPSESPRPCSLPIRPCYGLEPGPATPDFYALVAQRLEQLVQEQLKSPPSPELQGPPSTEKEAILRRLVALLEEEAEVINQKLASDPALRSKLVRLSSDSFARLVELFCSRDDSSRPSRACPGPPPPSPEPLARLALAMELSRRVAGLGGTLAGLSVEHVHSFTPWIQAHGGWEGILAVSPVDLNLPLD

Target	log2 fold change (alvocidib)	log2 fold change (Tubastatin A)	log2 fold change [1]	log2 fold change (defactinib)	log2 fold change [2]	log2 fold change (encorafenib)	log2 fold change [3]	log2 fold change (alisertib)	log2 fold change [4]	log2 fold change (gefitinib)	log2 fold change (lapatinib)	log2 fold change (pictilisib)	log2 fold change (crizotinib)	log2 fold change [5]	log2 fold change (duvelisib)	log2 fold change (gandotinib)	log2 fold change (tozasertib)	log2 fold change (doramapimod)	log2 fold change (bafetinib)	log2 fold change [6]
CDS2 (UniProt O95674)	-0.037	0.116	-0.036	0.04	-0.021	0.027	0.007	0.012	0.033	0	0.02	-0.007	0.031	-0.029	0.088	0.048	0.054	0.009	0.006	0.019
CAMKK2 (UniProt Q96RR4)	-0.018	-0.123	0.277 (active)	0.059	-0.113	-0.013	0.018	-0.01	0.019	0.021	-0.018	0.006	0.108	0.023	0.058	0.257 (active)	-0.055	0.031	0.018	-0.056
BCL2L12 (UniProt Q9HB09)	0.012	0.016	-0.087	0.113	-0.059	-0.207	0.023	0.008	0.1	-0.062	0.164	-0.184	0.01	0.045	0.009	-0.003	-0.056	-0.016	-0.296	0.057
CDK5RAP3 isoform 4 (UniProt Q96JB5)	-0.118	0.038	-0.007	-0.021	0.021	0.007	0.094	0.006	0.026	-0.024	-0.013	-0.028	-0.054	-0.231 (active)	-0.002	0.173	0.019	0.017	-0.02	0.211
CDK11B (UniProt P21127)	0.273 (active)	-0.081	0.012	-0.013	0.019	-0.012	0.108	0.012	-0.036	-0.016	-0.017	-0.006	0.461 (active)	-0.012	0	0.399 (active)	0.02	0.031	-0.042	0.007
CDKN1C (UniProt P49918)	-0.035	-0.056	0.025	-0.186	-0.067	-0.037	-0.019	-0.082	0.046	-0.136	0.027	-0.033	0.105	-0.025	-0.035	-0.046	-0.095	-0.045	0.049	0.071
BRD2 isoform 2 (UniProt P25440)	0.06	0.002	0.059	-0.187	0.068	0.084	-0.118	0	0.019	-0.009	0.014	0.012	0.024	0.128	-0.007	-0.133	0	-0.084	-0.131	-0.186
CHD1L (UniProt Q86WJ1)	0.012	-0.16	-0.003	-0.001	-0.025	0.013	0.114	0.018	-0.002	0.006	-0.037	-0.045	-0.115	-0.011	0.013	-0.062	0.052	0.128	-0.055	0.038
CDC123 (UniProt O75794)	0.019	-0.125	0.009	0.007	-0.03	0.018	0.136	-0.004	-0.023	-0.001	0.016	-0.011	-0.012	0.032	0.02	0.335 (active)	-0.022	-0.032	-0.049	-0.048
CCDC186 (UniProt Q7Z3E2)	0.056	0.004	0.062	-0.012	-0.029	0.067	-0.004	0.015	0.004	0.055	-0.056	-0.004	0.006	0.295 (active)	0.022	-0.061	0	-0.01	-0.047	-0.064
CAMLG (UniProt P49069)	0.051	-0.037	0.044	0.067	-0.012	0.09	-0.13	0.136	0.006	0.028	0.009	-0.039	0.014	0.179	-0.001	-0.058	-0.037	-0.005	0	-0.12
CDAN1 (UniProt Q8IWY9)	-0.034	-0.051	0.049	0.039	0.017	-0.018	0.093	0.02	-0.022	-0.012	0.009	-0.05	-0.038	0	0.026	-0.073	0.068	-0.021	-0.056	0.051
CDKN2AIP (UniProt Q9NXV6)	-0.008	-0.066	-0.016	-0.011	0.054	0.023	0.236 (active)	0.021	-0.003	-0.073	-0.015	-0.036	0.024	-0.04	0.017	0.08	-0.034	0.043	0.016	0.026
CHAC2 (UniProt Q8WUX2)	0.223	0.019	0.092	0.028	0.019	0.06	0.003	-0.039	-0.007	0	0.038	-0.011	0.003	0.57 (active)	0.038	-0.161	0.015	-0.01	-0.018	-0.198
CCNB1 (UniProt P14635)	-0.015	0.021	-0.003	-0.117	0.028	0.029	-0.023	0	0.407 (active)	-0.024	-0.029	-0.01	-0.024	-0.019	0.033	-0.078	0.005	0.03	-0.004	0.091
CCND3 (UniProt P30281)	0.144	-0.001	0.024		0.037	0.081	-0.128	0.073		0.201		-0.01	-0.083	-0.175	0.015	-0.022	0.073	0.101	0.003	0.096

Reference: the supplement of paper PMC10849652
